Measured values published in PubChem BioAssay AID1063 (University of Pittsburgh Molecular Library Screening Center, 2008).
Among all 200,000 compounds or so, about 18,000 (9%) were called active. No stated cut-off is given here; in the data, active means inhibition above about 50%; inactive means the rest. The entries come from a sample that favours actives as a whole.

Test: Leishmania major promastigote growth inhibition, primary screen (AID 1063);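 further: promastigotes grown with compound for 44 hours at 28 °C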
Conditions: Leishmania major promastigotes, resazurin fluorescence viability; at 10 µM; stronger effect = higher value

Structure (SMILES) | inhibition
Nc1cccc(CCc2nc3ccccc3[nH]2)c1 | -2.96% (inactive)
COC(=O)c1ccccc1NC(=O)c1ccccc1NS(C)(=O)=O | -0.37% (inactive)
Cc1ccnc(NS(=O)(=O)c2ccc(NC(=O)c3ccc(S(=O)(=O)N(C)C)cc3)cc2)n1 | -6.03% (inactive)
O=C(CSc1nnc(-c2cccs2)n1Cc1ccccc1)N1CCc2ccccc2C1 | 83.6% (active)
CCCCOc1ccc(C(=O)NN2CCN(C)CC2)cc1 | -6.12% (inactive)
COCCSc1nnc(NC(=O)c2cc(OC)c(OC)cc2[N+](=O)[O-])s1 | -4.07% (inactive)
Cc1cccn2c(=O)c3cc(C#N)c(=O)n(CCCN4CCOCC4)c3nc12 | 95.7% (active)
CC(C(=O)NC1CCCC1)N(c1ccc(Oc2ccccc2)cc1)S(C)(=O)=O (stereo not drawn) | 29.4% (inactive)
CCN1C(=O)/C(=C\N2CCN(c3ccccc3)CC2)SC1=S | 0.18% (inactive)
CCOCCCN(C(=O)Cn1nnc(-c2ccc(OC)c(OC)c2)n1)C(CC)C(=O)NC1CCCC1 (stereo not drawn) | -1.34% (inactive)
COc1cc(/C=C/C(=O)N2c3ccccc3Sc3ccc(C(F)(F)F)cc32)cc(OC)c1OC | 81.2% (active)
CC(=O)NC1C(Oc2ccc(C=O)cc2)OC(COC(C)=O)C(OC(C)=O)C1OC(C)=O (stereo not drawn) | -1.48% (inactive)
Cc1ccc(OCC(=O)NC(C)c2ccccc2)c([N+](=O)[O-])n1 (stereo not drawn) | 11.1% (inactive)
Cn1c(=O)c(=O)n(C)c2cc(S(=O)(=O)NCCc3ccccc3)ccc21 | 18.8% (inactive)
N=C1C(c2nc3ccccc3[nH]2)=C(O)CN1NC(=O)c1c[nH]c2ccccc12 | -3.91% (inactive)
CCC(C(=O)OCCN(CC)CC)c1ccccc1 (stereo not drawn) | -7.09% (inactive)
Cn1cccc1-c1nc2ccccc2n1C | 6.87% (inactive)
Cc1nnc(CN(C)Cc2cn[nH]c2-c2ccc(-c3ccccc3)cc2)o1 | 26.1% (inactive)
CCc1nnc(NS(=O)(=O)c2ccc(NC(=S)NC(=O)c3cccs3)cc2)s1 | -1.21% (inactive)
O=C(Nc1ccncc1)c1cc(-c2ccccn2)nc2ccc(Br)cc12 | 2.98% (inactive)
Cc1cc(C(=O)CC#N)c(C)n1-c1c(C)n(C)n(-c2ccccc2)c1=O | -0.96% (inactive)
CCn1ccnc1CN(C)Cc1nc(-c2ccc3c(c2)OCO3)no1 | 1.95% (inactive)
CC12CN(NC(=O)c3ccc(Cl)cc3)C3(C#N)CC1CCC23C (stereo not drawn) | 7.74% (inactive)
CCN1CCN(Cc2nc3c(c(=O)n(C)c(=O)n3C)n2CC(=O)c2ccccc2)CC1 | 1.75% (inactive)

Structure (SMILES) | inhibition
O=C(Nc1cccc(C(F)(F)F)c1)c1ccc(N2CCNCC2)c([N+](=O)[O-])c1 | 100% (active)
Cc1cccc(N2CCC(NCc3c(C(=O)N4CCCCC4)nc4c(C)cccn34)CC2)c1 | 17.5% (inactive)
ClC1(Cl)CC1CSc1ncn[nH]1 (stereo not drawn) | 3.37% (inactive)
S=C(NCCc1ccccc1)N1CCCCC1 | -2.11% (inactive)
Cc1cccc(N2CCN(C(=O)c3ccccc3NC(=O)C3CCCCC3C(=O)O)CC2)c1 (stereo not drawn) | -7.46% (inactive)
C=CCNC(=O)COC(=O)CNC(=O)c1cc(Cl)cc([N+](=O)[O-])c1 | 7.34% (inactive)
CONc1nc2nonc2nc1NOC | -1.47% (inactive)
CCOc1cc(N2CCOCC2)c(OCC)cc1NC(=O)c1cc(C)nc2ccccc12 | 6.2% (inactive)
CN1CCN(C(c2cc3cc4c(cc3[nH]c2=O)OCCO4)c2nnnn2C2CCCC2)CC1 (stereo not drawn) | -6.88% (inactive)
CC1(C)CC(=O)c2c(n(S(=O)(=O)c3ccccc3)c3ccc(NS(=O)(=O)c4ccccc4)cc23)C1 | 98.6% (active)
Cc1ccc(-c2cn3cc(C)ccc3n2)cc1 | 87.7% (active)
O=C(COC(=O)C12CC3CC(CC(O)(C3)C1)C2)NC12CC3CC(CC(C3)C1)C2 | 17.4% (inactive)
CC(=O)N(CCCN(C)C)c1nc2ccc(C)cc2s1 | -6.81% (inactive)
NS(=O)(=O)c1ccc(NC(=S)NC(=O)c2cccnc2)cc1 | -2.35% (inactive)
CC(NCc1nc2ccccc2n1C)C12CC3CC(CC(C3)C1)C2 (stereo not drawn) | 12.4% (inactive)
COCCn1c(C)cc(C2=NNC(=Nc3ccc(F)cc3)SC2)c1C | -1.36% (inactive)
CO/N=C/c1cn(-c2ccc(Cl)cc2)nn1 | -1.77% (inactive)
Cc1cccn2c(=O)c3cc(C(=O)N4COCC4(C)C)n(C)c3nc12 | 89.9% (active)
Cc1cc(-c2csc(N)n2)c(C)n1Cc1ccccc1 | 7.08% (inactive)
CC(C)CC(CC(C)C)=NNC(=O)c1ccc(CSc2nncn2C)cc1 | -4.77% (inactive)
COc1ccc(N2CCN(C(C)=C3C(=O)c4ccccc4C3=O)CC2)cc1 | 0.6% (inactive)
Cn1c(SCC(=O)NC2CCCCC2)nnc1-c1ccc(N)cc1 | -1.08% (inactive)
O=C(CSc1ccc(C(F)(F)F)cc1[N+](=O)[O-])NCCOc1ccccc1 | -4.83% (inactive)
Cc1nnc(SCC(=O)NCCOc2ccc(Cl)cc2)n1-c1ccccc1 | -1.38% (inactive)

Structure (SMILES) | inhibition
Cc1ccc(Oc2cnn(-c3ccccc3)c(=O)c2Br)cc1 | 46.6% (inactive)
Cc1cccc(N(C(=O)Cc2cccs2)C(C(=O)NCc2ccco2)c2ccncc2)c1 (stereo not drawn) | 6.9% (inactive)
O=C(O)c1ccc(NC(=O)c2cccs2)cc1 | -4.2% (inactive)
Cc1noc(/C=C/c2ccco2)c1S(=O)(=O)N1CCC(C(=O)Nc2ccc(Cl)cn2)CC1 | 74.5% (active)
CCOC(=O)/C(N=Nc1cc(C(=O)O)cc(C(=O)O)c1)=C(\O)CCl | 50% (active)
CCOc1ccc(-c2n[nH]c(C)c2-c2ccccn2)c(O)c1 | 5.25% (inactive)
Cc1cccc(NC(=S)NCc2ccc3[nH]c4c(c3c2)CCCC4)c1 | 11.1% (inactive)
Cc1ccc([N+](=O)[O-])c(OCCCNCC(C)O)c1 (stereo not drawn) | -0.76% (inactive)
CCOC(=O)c1cnc(Nc2nc3ccccc3o2)nc1CSC(=S)N1CCCCC1 | 56.7% (active)
COc1cccc(NC(=O)CN(C)C(C)C(=O)Nc2ccc(C#N)cc2)c1 (stereo not drawn) | 5.24% (inactive)
CCCCN1C(=S)NC[C@@H]1C(C)CC (stereo partly drawn) | -1.31% (inactive)
Oc1oc(-c2ccccc2Br)nc1/C=N/c1ccccn1 | -5.62% (inactive)
CCCn1nc(C(=O)Nc2ccc3nc(C)sc3c2)c2ccccc2c1=O | 80.4% (active)
O=[N+]([O-])c1ccc(F)cc1Oc1nc(-c2cccnc2)nc2ccccc12 | 16.9% (inactive)
CC(C)CNC(=O)COC(=O)/C=C/c1ccccc1[N+](=O)[O-] | 4.47% (inactive)
CC(C)(c1ccccc1)c1ccc(OCCN)cc1 | 51.4% (active)
OCCN(Cc1ccccc1)Cc1ccc(Cl)cc1 | 78.8% (active)
C=CCn1c(CC(=O)Nc2cccc(OC)c2)nnc1SCC(=O)NC1CCCCC1 | -2.71% (inactive)
C/C(=N\NC(=O)C(N)=O)c1ccc2c(c1)OCCO2 | -3.07% (inactive)
CCNS(=O)(=O)c1ccc(NC(=O)c2cncc(Br)c2)cc1 | 50.3% (active)
COc1ccc(C2(CNC(=O)Cc3ccc(OC)c(OC)c3)CCCC2)cc1 | 0.15% (inactive)
O=C1CSC(c2cccc(F)c2)N1c1ccccc1F (stereo not drawn) | 1.64% (inactive)
Cc1ccc(OCc2n[nH]c(=S)n2-c2ccccc2)cc1 | 0.68% (inactive)
Cc1cccn2c(CN(C)C3CCCc4ccccc43)c(C(=O)N3CCOCC3)nc12 (stereo not drawn) | 7.87% (inactive)

Structure (SMILES) | inhibition
CCCc1[nH]nc2c1C(c1ccc(Br)s1)C(C#N)=C(N)O2 (stereo not drawn) | 100% (active)
COc1cc(/C=N/N=C(\N)c2nonc2N)cc(OC)c1OC | 13.2% (inactive)
Cc1nc(-c2ccccc2)sc1C(=O)/C=C/c1ccccc1 | 48.9% (inactive)
CCOC(=O)c1ccccc1NC(=S)N1CCC(C(N)=O)CC1 | 4.08% (inactive)
CC(=O)c1ccccc1NC(=O)CC1(CC(=O)O)CCCCC1 | 3.25% (inactive)
Cc1c(Br)ccc(NC(=O)COc2ccccc2C(N)=O)c1C | 2.06% (inactive)
COc1ccc(NC(=O)NC2CC3CCCC(C2)N3Cc2ccccc2)cc1 (stereo not drawn) | 66.9% (active)
C=C(C)C1CC=C(C)/C(=N/NC(=O)CCCNc2cccc(C)c2)C1 (stereo not drawn) | -1.55% (inactive)
CC(C)(O)C(=O)NN(C(=O)c1ccccc1)c1cccc(Br)c1 | 3.6% (inactive)
COc1cc2c(cc1OC)CC1(CCCCC1)N=C2 | 6% (inactive)
Cc1c(NC(=O)CSc2cccc3cccnc23)c(=O)n(-c2ccccc2)n1C | 44.5% (inactive)
CCN(CC)CCOc1ccc2c(c1)C(=NNC(=O)c1ccccn1)c1cc(OCCN(CC)CC)ccc1-2 | 101% (active)
O=C(CSc1nnc(-c2ccncc2)o1)NCc1ccc(Cl)cc1 | -6.74% (inactive)
COc1ccccc1-c1noc(CSc2nc(C)cc(=O)[nH]2)n1 | -6.37% (inactive)
COc1cc2sc(C)nc2cc1C | -0.96% (inactive)
CCCCCCC(=O)Nc1nc(C)c(-c2csc(Nc3cccc(OC)c3)n2)s1 | 56.1% (active)
Cc1ccc(C(=O)NC(=S)NCCN2CCOCC2)cc1 | 65.4% (active)
Cc1cccc(-n2c(Cc3cc(=O)[nH]c(=O)[nH]3)nnc2SCC(=O)Nc2cccc(C(F)(F)F)c2)c1 | -1.75% (inactive)
C/C(=N/O)c1ccc(N2C(=O)C3C4C=CC(C3C2=O)C2C3C(=O)N(c5ccc(/C(C)=N/O)cc5)C(=O)C3C42)cc1 (stereo not drawn) | -0.53% (inactive)
O=C1CCC/C(=N\NC(=O)NC2CCCCC2)C1 | -1.59% (inactive)
CCc1c(C)nc2cc(-c3cccs3)[nH]n2c1=O | 6.8% (inactive)
